Shiga inhibitor = Shiga toxin inhibition | inhibition, % at 38.7 µM | Vero cells, Shiga toxin protein synthesis inhibition reporter | 290,000 compounds, 9.2% hits; in the data active = inhibition mostly above about 28%, no sharp cut-off; inactive = mostly below about 43%
TbPYK inhibitor = T. brucei pyruvate kinase inhibition | Q57TT1 | TbPYK enzyme, Kinase-Glo Plus ATP luminescence, 45 min | Potency, µM (top dose mostly 76.8 µM), actives largely listed as inhibitors | 410,000 compounds, 0.12% hits; also: nearly all actives have a fitted effect of over 50% in size
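In this concentration-response screen, enzyme-free wells defined baseline while DMSO plates tracked drift. Each reaction combined TbPYK, substrate, compound and 130 uM ADP for 45 min at room temperature. Kinase-Glo Plus luminescence gave the signal.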
CHX counter = counter-screen for Shiga toxin inhibitors: cycloheximide protein synthesis inhibition. cell reporter, cycloheximide protein synthesis inhibition counterscreen. max response, %. 300,000 compounds, 12% hits. AID 2314; in the data active = max response mostly above about 13%, no sharp cut-off; inactive = mostly below about 14%; also: read at 38.3 µM for the half of the compounds with a filed dose
NS1 inh = influenza NS1 inhibition; Potency, µM (titrated, usually from 46.1 µM); 270,000 compounds, 0.4% hits; calls by dose curve; also: actives are rising curves; nearly all actives have a fitted effect of over 50% in size
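Recovery from NS1-induced slow growth read by OD600 in budding yeast switched to galactose assay medium (pH 6.0, -URA) at 1:100 dilution. Compound 23 nl per well; the matching strain lacking NS1 serves as control.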
SARS PLP yeast = SARS-CoV PLP inhibition in yeast; Potency, µM (titrated, usually from 32.9 µM), most hits filed as activators; AID 485353; 330,000 compounds, 0.19% hits; S. cerevisiae expressing SARS-CoV PLpro, growth rescue; calls by dose curve; also: nearly all actives have a fitted effect of over 55% in size
LmPK inhibitor = blocks Leishmania mexicana pyruvate kinase activity; Q27686; purified LmPK, Kinase-Glo ATP luminescence, 1 h; Potency, µM (top dose mostly 57.5 µM), hits mostly inhibitors; 290,000 compounds, 0.37% hits
Target sequence (Q27686 whole entry, looked up): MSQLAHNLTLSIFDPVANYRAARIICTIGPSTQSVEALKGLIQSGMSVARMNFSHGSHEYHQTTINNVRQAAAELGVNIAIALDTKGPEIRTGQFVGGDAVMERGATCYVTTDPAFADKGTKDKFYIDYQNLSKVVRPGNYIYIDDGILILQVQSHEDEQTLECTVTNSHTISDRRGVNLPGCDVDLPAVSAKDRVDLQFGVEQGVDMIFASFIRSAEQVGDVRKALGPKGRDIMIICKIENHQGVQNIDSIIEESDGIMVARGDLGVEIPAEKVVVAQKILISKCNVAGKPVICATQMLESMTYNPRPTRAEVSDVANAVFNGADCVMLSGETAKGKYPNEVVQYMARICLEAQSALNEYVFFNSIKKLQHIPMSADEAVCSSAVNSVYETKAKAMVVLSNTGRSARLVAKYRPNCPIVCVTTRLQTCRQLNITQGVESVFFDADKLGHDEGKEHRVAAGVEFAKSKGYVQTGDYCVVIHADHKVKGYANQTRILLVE
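ATP generated from ADP (0.1 mM) and PEP (0.5 mM) by 0.1 nM LmPK over 1 h at room temperature (pH 7.2 imidazole buffer) was detected by coupled luciferase luminescence. Values were normalized to uninhibited and no-enzyme wells.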
Each line names hits and unclear results; the compound was inactive in the other large screens. The full list was thinned out, with hits kept by preference. Unless noted, calls follow the shape of the dose curve; as a rule, active = well fitted curve in the direction sought with a large enough effect; inconclusive = small, poorly fitted or top-dose-only effect, or another doubt; inactive = no such curve, though single readings can be large; an effect the other way counts as inactive or inconclusive.

CCCC1=NN(c2ccc([N+](=O)[O-])cc2)C(=O)/C1=C/N(C)C	CHX counter 20
O=C(Cc1ccccc1[N+](=O)[O-])Nc1ccc2c(c1)OCCO2	Shiga inhibitor 89, CHX counter 55
Cc1ccc(S(=O)(=O)NNC(=O)Nc2cccc(C)c2C)c(C)c1	none
CN(C)CCN(C(=O)c1ccc(S(=O)(=O)N(C)CC2CCCO2)cc1)c1nc2cc3c(cc2s1)OCO3 (stereo unspecified)	CHX counter 24.9
c1ccc2sc(NN=C3CCCCCC3)nc2c1	CHX counter 33
Oc1ccc(/C=C\c2cc(O)cc(O)c2)cc1	none (no result: Shiga inhibitor, CHX counter, NS1 inh, SARS PLP yeast, LmPK inhibitor)
O=C(NCc1nc2ccccc2[nH]1)c1cccc(S(=O)(=O)N2CCOCC2)c1	none
CCc1nnc(SCc2cccc(F)c2)c2cc3sc(C)cc3n12	none (no result: Shiga inhibitor, CHX counter, NS1 inh, SARS PLP yeast, LmPK inhibitor)
COCCCn1nnnc1SCC(=O)Nc1ccc2c(c1)OCCO2	none
c1ccc(-c2nc3ccccc3s2)nc1	Shiga inhibitor 76, CHX counter 61, LmPK inhibitor 11µM
Clc1ccc(-c2nc3ccccn3c2CN2CCCCC2)cc1	CHX counter 19 (no result: NS1 inh)
COc1ccc(NC(=O)C2CCCCC2)cc1S(=O)(=O)N1CCOCC1	none (no result: Shiga inhibitor, CHX counter, NS1 inh, LmPK inhibitor)
Cc1cccc(N2N=C(C(=O)O)CCC2=O)c1	none
C/C(=N\NC(=O)c1n[nH]c2c1CCC2)c1cccs1	LmPK inhibitor 11.2µM
CCN1CCN(c2cc(C)c3cc(NC(=S)N4CCCCC4)ccc3n2)CC1	CHX counter 21
CCn1cnc2cc(NCc3cccs3)ccc21	Shiga inhibitor 188, CHX counter 31
N#Cc1ccc(C(=O)Nc2nc3ccccc3[nH]2)cc1	Shiga inhibitor 59, CHX counter 35
Cc1cccn2cc(CCNC(=O)Cc3cccs3)nc12	none
Cc1ccc(-c2ccc(C3C(C#N)=C(N)Oc4n[nH]c(C)c43)o2)cc1 (stereo unspecified)	Shiga inhibitor 50, CHX counter 32
CC(NC(CCc1ccccc1)C(=O)O)C(=O)N1CCCC1C(=O)O (stereo unspecified)	none (no result: Shiga inhibitor, CHX counter, NS1 inh, SARS PLP yeast, LmPK inhibitor)
c1c[nH]c(CN2CCOCC2)n1	none (no result: Shiga inhibitor, TbPYK inhibitor, CHX counter, SARS PLP yeast, LmPK inhibitor)
COc1ccc(Nc2ncccc2C(=O)O)cc1	Shiga inhibitor 112, CHX counter 47
O=C(NCc1ccc(-c2nc3ccccc3s2)cc1)c1ccco1	Shiga inhibitor 71, CHX counter 34
COc1ccc2c(C)cc(SCC(=O)Nc3nsc(-c4ccc(C)cc4)n3)nc2c1	none
Cc1ccc(N(CC(=O)N/N=C/c2ccc(OC3CSC3)cc2)S(=O)(=O)c2ccccc2)cc1	none
c1ccc(Cn2nnc(-c3ccccc3)n2)cc1	Shiga inhibitor 94, CHX counter 35
O=C(CN1C(=O)c2ccccc2C1=O)Oc1ccc(Cl)cc1	none
CC(=O)OCC(=O)Nc1cc(C#N)cc(NC(=O)COC(C)=O)c1Cl	none (no result: Shiga inhibitor, CHX counter, NS1 inh, SARS PLP yeast, LmPK inhibitor)
COc1ccccc1Cc1c(-c2ccc(Cl)cc2)nc2ccc(Br)cn12	none (no result: Shiga inhibitor, CHX counter, NS1 inh, SARS PLP yeast, LmPK inhibitor)
N/C(=N/OC(=O)c1ccccc1Cl)c1ncc([N+](=O)[O-])s1	Shiga inhibitor 68, CHX counter 35
CCOC(=O)CNC(=O)CSc1nnc(NC(=O)c2ccc(C)cc2)s1	none (no result: NS1 inh)
O=C(Nc1ccc(Cl)cc1)N1CCC(c2nc(-c3ccc(F)cc3)no2)CC1	Shiga inhibitor 53, CHX counter 35
Cc1ccc(-c2n[nH]c(Cc3ccccc3)n2)cc1	Shiga inhibitor 74, CHX counter 49
NC(=O)c1cnn(-c2ccc3ccccc3c2)c1N	CHX counter 24 (no result: NS1 inh)
O=C(O)CCNc1ccc(Cl)cc1	none
CC(Oc1ccc(F)cc1)C(=O)Nc1nc(-c2ccc(F)cc2)ns1 (stereo unspecified)	none (no result: Shiga inhibitor, CHX counter, NS1 inh, SARS PLP yeast, LmPK inhibitor)
O=C(Nc1ccon1)c1cnc2sccn2c1=O	none
CN(Cc1ccccc1)C(=O)c1ccc(Nc2nc(C(N)Cc3ccc(C(F)(F)F)cc3)cs2)nc1 (stereo unspecified)	none (no result: Shiga inhibitor, CHX counter, NS1 inh, SARS PLP yeast, LmPK inhibitor)
CC(=O)Nc1ccc(NC(=O)/C=C/c2cccc(C(F)(F)F)c2)cc1	none
COc1ccc(-n2nc(C(=O)NCC(=O)NCCCN3CC(C)CC(C)C3)c3ccccc3c2=O)cc1Cl (stereo unspecified)	none
COC(=O)[C@]12CCCCC=C1N(Cc1cccc3ccccc13)C(=O)[C@H](CC(=O)N1CCCCC1)C2	none (no result: Shiga inhibitor, CHX counter, NS1 inh, SARS PLP yeast, LmPK inhibitor)
Cc1cccc(NC(=O)c2ccc(-n3cncn3)c([N+](=O)[O-])c2)c1	none (no result: Shiga inhibitor, CHX counter, NS1 inh, LmPK inhibitor)
O=C1NC(=O)/C(=C\c2ccc(Oc3ccc([N+](=O)[O-])cn3)cc2)S1	Shiga inhibitor 42, CHX counter 34
C/C(=N\NC(=O)CNC(=O)c1ccc(F)cc1)c1ccco1	none
Cc1ccc(NC(=O)CN(C)S(=O)(=O)c2ccc(Br)s2)cc1F	Shiga inhibitor 44, CHX counter 21
CCOC(=O)C1(Cc2ccccc2Cl)CCN(C(=O)c2cnccn2)CC1	Shiga inhibitor 94, CHX counter 50
CCN(CC)C(=O)c1cccc(-c2ccc(OC)cc2)c1	Shiga inhibitor 49, CHX counter 25 (no result: TbPYK inhibitor)
N#C/C(=C(/O)COC(=O)c1ccc(Cl)c(S(=O)(=O)N2CCOCC2)c1)c1nc2ccccc2[nH]1	NS1 inh inconclusive
COc1ccccc1CNc1ncnc2c1c(-c1ccccc1)cn2-c1cccc(C)c1	none (no result: Shiga inhibitor, CHX counter, NS1 inh, SARS PLP yeast, LmPK inhibitor)
CCN(C1CCCCC1)S(=O)(=O)CCNC(=O)c1ccc(OC)cc1	none (no result: Shiga inhibitor, CHX counter, NS1 inh, SARS PLP yeast, LmPK inhibitor)
CCn1c(NC(=O)c2ccccc2)nc2ccccc21	Shiga inhibitor 86.4, CHX counter 30.6
CCCn1c(O)c(C=Nc2ccccc2)sc1=S	Shiga inhibitor 44.1, CHX counter 36.5
CCOC(=O)c1c(-c2ccccc2)oc2ccc(NS(=O)(=O)c3ccc(C(C)C)cc3)cc12	none (no result: Shiga inhibitor, CHX counter, NS1 inh, SARS PLP yeast, LmPK inhibitor)
NC(=O)c1cccc([N+](=O)[O-])c1	none (no result: Shiga inhibitor, CHX counter, NS1 inh, LmPK inhibitor)
COc1ccc(N=c2oc3c(OC)cccc3cc2C(=O)NCc2ccco2)c(OC)c1	CHX counter 23, NS1 inh inconclusive
